# PubChem BioAssay AID1159580 (chemical genetic matrix, 2015)
# Several values for one entry are separate records, joined by “and”; a condition that tells them apart may be missing. Equal values may be shown once. In all, about 5,500 compounds went through this assay and about 2,000 (36%) were called active. Another 18% or so got no clear call; they are omitted. The list shows a part of the results. Unmarked numbers belong to inactive results. Cut-off read from the data, not from the text of the source: active = normalized growth mostly below about 0.91 (no sharp cut-off); inconclusive = no clear call, values can overlap the other calls; inactive = mostly above about 0.92.
# Test: chemical genetic growth profiling, strain panel (AID 1159580);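 note: tested at 20 µM; growth read once vehicle control cultures reached saturation at 30 °C; 1 = growth at the plate median or of vehicle wells; lower values mean less growth of the strain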
# Settings: S. cerevisiae deletion strains, growth OD
structure (smiles),measurement,setting,value
CC(=O)O[C@@H]1C=C[C@@]2(C)C(C[C@@H](OC(C)=O)[C@@]3(C)C4=CC(=O)O[C@@H](c5ccoc5)[C@]4(C)CCC23)C1(C)C (stereo partly specified),normalized growth,"locus YAL013W, strain DEP1, stronger effect = lower value",1.01
same,normalized growth,"locus YAL021C, strain ccr4, stronger effect = lower value",1
same,normalized growth,"locus YAL026C, strain drs2, stronger effect = lower value",0.985
same,normalized growth,"locus YAL030W, strain snc1, stronger effect = lower value",0.99
same,normalized growth,"locus YBL061C, strain skt5, stronger effect = lower value",0.992
same,normalized growth,"locus YBR009C, strain hhf1, stronger effect = lower value",1
same,normalized growth,"locus YBR021W, strain FUR4, stronger effect = lower value",1.03
same,normalized growth,"locus YBR023C, strain chs3, stronger effect = lower value",1.01
same,normalized growth,"locus YBR171W, strain sec66, stronger effect = lower value",0.994
same,normalized growth,"locus YBR229C, strain ROT2, stronger effect = lower value",1.02
same,normalized growth,"locus YBR231C, strain swc5, stronger effect = lower value",0.99
same,normalized growth,"locus YBR279W, strain paf1, stronger effect = lower value",1
same,normalized growth,"locus YCL011C, strain gbp2, stronger effect = lower value",0.982
same,normalized growth,"locus YCL016C, strain dcc1, stronger effect = lower value",0.975
same,normalized growth,"locus YCL029C, strain bik1, stronger effect = lower value",0.0759 (active)
same,normalized growth,"locus YCL061C, strain MRC1, stronger effect = lower value",0.997
same,normalized growth,"locus YCL069W, strain vba3, stronger effect = lower value",1.02
same,normalized growth,"locus YCR088W, strain abp1, stronger effect = lower value",1.01
same,normalized growth,"locus YDL005C, strain med2, stronger effect = lower value",0.984
same,normalized growth,"locus YDL035C, strain GPR1, stronger effect = lower value",0.991
same,normalized growth,"locus YDL040C, strain nat1, stronger effect = lower value",0.993
same,normalized growth,"locus YDL074C, strain BRE1, stronger effect = lower value",0.964
same,normalized growth,"locus YDL101C, strain DUN1, stronger effect = lower value",0.998
same,normalized growth,"locus YDL134C, strain PPH21, stronger effect = lower value",1
same,normalized growth,"locus YDL185W, strain tfp1, stronger effect = lower value",0.0668 (active)
same,normalized growth,"locus YDL192W, strain arf1, stronger effect = lower value",0.0652 (active)
same,normalized growth,"locus YDR001C, strain nth1, stronger effect = lower value",0.993
same,normalized growth,"locus YDR069C, strain doa4, stronger effect = lower value",0.996
same,normalized growth,"locus YDR101C, strain arx1, stronger effect = lower value",0.0671 (active)
same,normalized growth,"locus YDR137W, strain rgp1, stronger effect = lower value",0.946
same,normalized growth,"locus YDR150W, strain NUM1, stronger effect = lower value",1.01
same,normalized growth,"locus YDR159W, strain sac3, stronger effect = lower value",0.979
same,normalized growth,"locus YDR162C, strain NBP2, stronger effect = lower value",0.964
same,normalized growth,"locus YDR195W, strain ref2",0.975
same,normalized growth,"locus YDR297W, strain sur2, stronger effect = lower value",0.981
same,normalized growth,"locus YDR318W, strain mcm21, stronger effect = lower value",0.0639 (active)
same,normalized growth,"locus YDR334W, strain swr1, stronger effect = lower value",0.988
same,normalized growth,"locus YDR335W, strain msn5, stronger effect = lower value",0.986
same,normalized growth,"locus YDR388W, stronger effect = lower value",0.0562 (active)
same,normalized growth,"locus YDR392W, strain spt3, stronger effect = lower value",0.951
same,normalized growth,"locus YDR502C, strain sam2, stronger effect = lower value",0.0613 (active)
same,normalized growth,"locus YEL003W, strain gim4, stronger effect = lower value",0.997
same,normalized growth,"locus YEL037C, strain rad23, stronger effect = lower value",1
same,normalized growth,"locus YEL061C, strain CIN8 (second series), stronger effect = lower value",0.992
same,normalized growth,"locus YEL061C, strain CIN8, stronger effect = lower value",1.02
same,normalized growth,"locus YER015W, strain faa2, stronger effect = lower value",0.991
same,normalized growth,"locus YER016W, strain bim1, stronger effect = lower value",1.01
same,normalized growth,"locus YER110C, stronger effect = lower value",0.0742 (active)
same,normalized growth,"locus YER111C, strain swi4, stronger effect = lower value",1
same,normalized growth,"locus YER155C, strain BEM2 (second series), stronger effect = lower value",1.01
same,normalized growth,"locus YER155C, strain BEM2, stronger effect = lower value",1.01
same,normalized growth,"locus YER167W, strain BCK2, stronger effect = lower value",1.01
same,normalized growth,"locus YFR010W, strain ubp6, stronger effect = lower value",1.01
same,normalized growth,"locus YGL078C, strain dbp3, stronger effect = lower value",0.0566 (active)
same,normalized growth,"locus YGL086W, strain mad1, stronger effect = lower value",0.0536 (active)
same,normalized growth,"locus YGL167C, strain pmr1, stronger effect = lower value",0.988
same,normalized growth,"locus YGL173C, strain kem1, stronger effect = lower value",1.02
same,normalized growth,"locus YGL227W, strain vid30, stronger effect = lower value",1
same,normalized growth,"locus YGL240W, strain doc1, stronger effect = lower value",1
same,normalized growth,"locus YGL248W, strain PDE1, stronger effect = lower value",1.02
same,normalized growth,"locus YGL253W, strain hxk2, stronger effect = lower value",0.971
same,normalized growth,"locus YGR078C, strain PAC10, stronger effect = lower value",1.02
same,normalized growth,"locus YGR135W, strain pre9, stronger effect = lower value",0.0645 (active)
same,normalized growth,"locus YGR229C, strain SMI1, stronger effect = lower value",0.98
same,normalized growth,"locus YGR252W, strain gcn5, stronger effect = lower value",0.164 (active)
same,normalized growth,"locus YHR013C, strain ard1, stronger effect = lower value",0.973
same,normalized growth,"locus YHR027C, strain rpn1, stronger effect = lower value",0.983
same,normalized growth,"locus YHR030C, strain SLT2, stronger effect = lower value",1.02 and 0.986
same,normalized growth,"locus YHR079C, strain IRE1 (second series), stronger effect = lower value",0.0734 (active)
same,normalized growth,"locus YHR079C, strain IRE1, stronger effect = lower value",0.986
same,normalized growth,"locus YHR094C, strain hxt1, stronger effect = lower value",0.0578 (active)
same,normalized growth,"locus YHR129C, strain ARP1, stronger effect = lower value",1.01
same,normalized growth,"locus YHR142W, strain chs7, stronger effect = lower value",0.965
same,normalized growth,"locus YHR200W, strain rpn10, stronger effect = lower value",0.0597 (active)
same,normalized growth,"locus YIL066C, strain RNR3, stronger effect = lower value",1.02
same,normalized growth,"locus YIL073C, strain SPO22, stronger effect = lower value",1.03
same,normalized growth,"locus YIL125W, strain kgd1, stronger effect = lower value",0.0589 (active)
same,normalized growth,"locus YIR030C, strain dcg1, stronger effect = lower value",0.0619 (active)
same,normalized growth,"locus YJL092W, strain hpr5, stronger effect = lower value",0.987
same,normalized growth,"locus YJL095W, strain BCK1 (second series), stronger effect = lower value",0.974
same,normalized growth,"locus YJL095W, strain BCK1, stronger effect = lower value",0.979 and 0.982
same,normalized growth,"locus YJL115W, strain asf1, stronger effect = lower value",0.99
same,normalized growth,"locus YJL129C, strain trk1, stronger effect = lower value",0.959
same,normalized growth,"locus YJL134W, strain LCB3, stronger effect = lower value",1.02
same,normalized growth,"locus YJL154C, strain vps35, stronger effect = lower value",0.989
same,normalized growth,"locus YJL164C, strain tpk1, stronger effect = lower value",1
same,normalized growth,"locus YJL166W, strain qcr8, stronger effect = lower value",1
same,normalized growth,"locus YJL168C, strain set2, stronger effect = lower value",0.0579 (active)
same,normalized growth,"locus YJL187C, strain SWE1 (second series), stronger effect = lower value",1
same,normalized growth,"locus YJL187C, strain SWE1, stronger effect = lower value",0.994
same,normalized growth,"locus YJR043C, strain POL32, stronger effect = lower value",1.04
